The text below walks through data of PubChem BioAssay (Tox21).

Records with an inconclusive call do not appear. Active and inactive are the calls of the source. Unless noted, calls follow the shape of the full dose curve.

Assay [1] can be described thus: Nuclear factor erythroid 2-related factor 2/antioxidant responsive element (Nrf2/ARE) small molecule agonists: qHTS cell viability counter screen in human keratinocytes (AID 1919968; active = well fitted curve in the direction sought with a large enough effect in the repeat runs; an effect the other way counts as inactive or inconclusive; also: nearly all actives have a fitted effect of over 55% in size). The procedure, abridged:
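After a 5 h attachment period, ARE-reporter keratinocytes were dosed with compounds in DMSO and then cultured 23 h at 37 C. Cell viability came from CellTiter-Fluor signal read after a further 1 h.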

Assay [2] in a line: Nuclear factor erythroid 2-related factor 2/antioxidant responsive element (Nrf2/ARE) small molecule agonists: luciferase reporter gene qHTS assay in human keratinocytes (AID 1919969). Also: nearly all actives have a fitted effect of over 35% in size.
Assay [3] has as its target Gonadotropin-releasing hormone receptor (Homo sapiens) (UniProt P30968). The experiment in a line: Human gonadotropin-releasing hormone receptor (GnRHR) small molecule agonists, calcium flux assay in GnRHR-HEK293 cells (AID 1920063). Also: nearly all actives have a fitted effect of over 35% in size. The method in brief:
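We seeded human GnRHR-expressing HEK293 cells for 18 hours, loaded them with calcium dye for an hour at 37 C, added test compounds, and recorded fluorescence intensity kinetically for three minutes.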

Assay [4] concerns the target KiSS-1 receptor (Homo sapiens) (UniProt Q969F8). The experiment in a line: Human kisspeptin (KISS1R) small molecule agonists, calcium flux assay in KISS1R-HEK293 cells (AID 1920064; active = well fitted curve in the direction sought with a large enough effect in the repeat runs; an effect the other way counts as inactive or inconclusive). The procedure, abridged: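 Kinetic calcium assay, 1 s sampling over 3 min at Ex/Em 480/540, in HEK293 cells engineered with human KISS1R; compounds delivered in DMSO after 1 h dye loading.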

A short description of assay [5]: G protein-coupled receptor (GPCR) small molecule agonists, calcium flux assay: HEK293 wild type cell line counter screen (AID 1920065). The procedure, abridged: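 Calcium-sensitive dye, loaded 1 h at 37 C into cells cultured 18 h, reports compound-evoked calcium release as fluorescence (Ex/Em 480/540), measured over 3 min. Agonist mode; 15-point titrations, triplicate.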

The nature of assay [6]: p53 small molecule agonists, cell-based qHTS assay with human liver microsomes (AID 1963577).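 Also: p53 response element beta-lactamase reporter cells with liver microsomes plus NADPH.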 The method in brief:
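With metabolic activation: human liver microsomes (0.5 mg/mL final) plus NADPH (0.5 mg/mL final) added alongside compounds to p53RE-bla cells; 16 h 37 C exposure; beta-lactamase read by LiveBLAzer fluorescence.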

Assay [7] in a line: p53 small molecule agonists, cell-based qHTS assay with rat liver microsomes (AID 1963578). The method in brief: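 Metabolic activation by rat liver microsomes and NADPH, each 0.5 mg/mL final, added right after compounds to p53RE-bla reporter cells (4,000/well, plated 5 h earlier). 16 h at 37 C, then LiveBLAzer substrate for 2 h at room temperature in the dark; fluorescence read-out.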

Assay [8] in a line: p53 small molecule agonists, cell-based qHTS assay with human liver microsomes: qHTS cell viability counter screen (AID 1963579). Also: nearly all actives have a fitted effect of over 45% in size. Also: potency is read from the fitted curve at half-maximal effect. The method in brief: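 Metabolic activation used human liver microsomes and NADPH, both 0.5 mg/mL final, over 16 hours at 37 C on p53RE-bla cells (4,000/well). Cytotoxicity measured by CellTiter-Glo luminescence, 30 min at room temperature.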
Assay [9] in a line: p53 small molecule agonists, cell-based qHTS assay with rat liver microsomes: qHTS cell viability counter screen (AID 1963580). Also: nearly all actives have a fitted effect of over 45% in size. The procedure, abridged: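 In HCT-116 cells carrying a p53 response element-bla reporter, compounds were metabolically activated in situ by rat liver microsomes with NADPH over 16 h. Cell ATP content then served as the cytotoxicity measure.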
Assay [10] is described as follows: p53 small molecule agonists, cell-based qHTS assay: qHTS cell viability counter screen (AID 1963581). Also: nearly all actives have a fitted effect of over 45% in size. The procedure, abridged:
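Following 5 h attachment, HCT-116 p53RE-bla cells took up compound for 16 h at 37 C; the reporter was read with B/G FRET substrate (2 h RT), and viability then via CellTiter-Glo ATP luminescence.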

Assay [11] can be described thus: p53 small molecule agonists, cell-based qHTS assay (AID 1963582; active = well fitted activation curve with a large enough effect in the signal ratio in the repeat runs, not every such curve was filed as active; the % refers to the signal ratio). The method in brief:
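In this cell-based concentration-response screen, a p53 response element drives beta-lactamase; cells received DMSO-borne compounds after 5 h culture and were incubated a further 16 h before FRET substrate development.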

Assay [12] deals with 5-hydroxytryptamine receptor 2A (Homo sapiens) (UniProt P28223). The experiment in a line: 5-hydroxytryptamine receptor 2A (HTR2A) small molecule antagonists, cell-based qHTS assay (AID 1963586). Also: nearly all actives have a fitted effect of over 45% in size. The method in brief:
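Antagonist-mode intracellular calcium assay: DOI (4 nM) added after 5 min compound pre-incubation at room temperature to dye-loaded HTR2A-CHO cells. Fluorescence followed for 3 min, sampled every second.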

Assay [13] shares this target. The assay is described as follows: 5-hydroxytryptamine receptor 2A (HTR2A) small molecule agonists, cell-based qHTS assay (AID 1963587). Also: nearly all actives have a fitted effect of over 30% in size. The method in brief:
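HTR2A-CHO cells, plated 18 h at 37 C/5% CO2, dye-loaded 1 h at 37 C; compounds in DMSO added by pin tool (agonist mode). Intracellular calcium flux read as kinetic fluorescence on FDSS over 2 min at 1 s intervals.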

Assay [14] concerns the target Muscarinic acetylcholine receptor M1 (Homo sapiens) (UniProt P11229). The assay is described as follows: Cholinergic receptor muscarinic 1 (CHRM1) small molecule antagonists, cell-based qHTS assay (AID 1963588). Also: nearly all actives have a fitted effect of over 40% in size. The procedure, abridged:
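CHRM1-CHO calcium-flux assay, antagonist mode. Cells were seeded 18 h, dye-loaded 1 h at 37 C and given compound for 5 min at RT, then acetylcholine was added at 50nM. FDSS fluorescence was read 3 min; 15 concentrations, three runs.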

Assay [15] is described as follows: cAMP Responsive Elements (CRE) small molecule agonists, cell-based qHTS assay (AID 1963590). The method in brief:
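A CRE-responsive beta-lactamase reporter in HEK 293T cells was used. Treatment ran 3 h at 37 C; detection used LiveBLAzer B/G FRET substrate for 2 h at room temperature.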

A short description of assay [16]: cAMP Responsive Elements (CRE) small molecule antagonists, cell-based qHTS assay (AID 1963591; active = well fitted inhibition curve with a large enough effect in the signal ratio in the repeat runs, not every such curve was filed as active; the % refers to the signal ratio). The procedure, abridged: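 HEK293T cells carrying a CRE-driven beta-lactamase reporter receive compound and NKH477 (0.25 uM final) for 3 h. Fluorescence from LiveBLAzer B/G FRET substrate is read after 2 h at room temperature.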
The target of assay [17] is Beta-2 adrenergic receptor (Homo sapiens) (UniProt P07550). The experiment in a line: Adrenergic beta2 receptor (ADRB2) small molecule antagonists, cell-based qHTS assay (AID 1963592). Also: series mostly up to about 92 µM; nearly all actives have a fitted effect of over 50% in size. The procedure, abridged: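 Cells (CHO, stable ADRB2 overexpression) incubated 18-20hr at 37C; compounds added from DMSO; agonist mix (1nM isoproterenol, 100uM IBMX, 25uM Ro-20-1724) added; 0.5hr RT; d2-cAMP and anti-cAMP-cryptate added; 1hr RT; 665/615 nm read.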
Beta-2 adrenergic receptor (Homo sapiens), sequence (P07550 whole entry, looked up): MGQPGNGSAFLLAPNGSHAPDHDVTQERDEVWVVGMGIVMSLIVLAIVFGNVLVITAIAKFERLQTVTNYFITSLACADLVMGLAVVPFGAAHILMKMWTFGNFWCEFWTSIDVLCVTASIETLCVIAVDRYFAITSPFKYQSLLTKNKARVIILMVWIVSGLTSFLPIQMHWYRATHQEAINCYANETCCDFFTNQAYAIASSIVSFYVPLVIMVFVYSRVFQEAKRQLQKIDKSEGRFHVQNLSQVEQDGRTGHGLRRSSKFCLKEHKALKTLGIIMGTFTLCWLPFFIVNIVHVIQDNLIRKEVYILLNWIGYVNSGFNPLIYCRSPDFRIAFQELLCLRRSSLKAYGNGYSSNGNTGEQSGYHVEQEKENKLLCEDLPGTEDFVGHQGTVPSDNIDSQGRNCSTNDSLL

Assay [18] concerns the target D(2) dopamine receptor (Homo sapiens) (UniProt P14416). The assay is described as follows: Dopamine D2 receptor (DRD2) small molecule agonists, cell-based qHTS assay (AID 1963594). Also: nearly all actives have a fitted effect of over 35% in size. The procedure, abridged: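 HEK293 cells stably expressing DRD2 were cultured 24 h at 37 C, then given Ro20-1724 (0.1 mM final) and compounds for 10 min at room temperature. NKH477 (200nM) was then added for 30 min. cAMP was read by HTRF.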

The target is the same in assay [19]. The assay is described as follows: Dopamine D2 receptor (DRD2) small molecule antagonists, cell-based qHTS assay (AID 1963595; active = well fitted inhibition curve with a large enough effect in the signal ratio in the repeat runs, with a control signal flat; the % refers to the signal ratio). The method in brief:
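HEK293 cells stably expressing DRD2 were preincubated with 0.1 mM Ro20-1724, then with compound for 10 min at room temperature. Cells were stimulated with 200 nM NKH477 plus 12 nM quinpirole for 30 min, and cAMP was read by HTRF.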

Assay [20] addresses Muscarinic acetylcholine receptor M1 (Homo sapiens) (UniProt P11229). The assay is described as follows: Cholinergic receptor muscarinic 1 (CHRM1) small molecule agonists, cell-based qHTS assay (AID 1963589). Also: nearly all actives have a fitted effect of over 35% in size. The method in brief:
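Measures agonist-induced intracellular calcium rise. Stable human CHRM1 CHO line, 1 h dye load at 37 C, compounds from DMSO, kinetic fluorescence read.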

5-hydroxytryptamine receptor 2A (Homo sapiens), sequence (P28223 whole entry, looked up): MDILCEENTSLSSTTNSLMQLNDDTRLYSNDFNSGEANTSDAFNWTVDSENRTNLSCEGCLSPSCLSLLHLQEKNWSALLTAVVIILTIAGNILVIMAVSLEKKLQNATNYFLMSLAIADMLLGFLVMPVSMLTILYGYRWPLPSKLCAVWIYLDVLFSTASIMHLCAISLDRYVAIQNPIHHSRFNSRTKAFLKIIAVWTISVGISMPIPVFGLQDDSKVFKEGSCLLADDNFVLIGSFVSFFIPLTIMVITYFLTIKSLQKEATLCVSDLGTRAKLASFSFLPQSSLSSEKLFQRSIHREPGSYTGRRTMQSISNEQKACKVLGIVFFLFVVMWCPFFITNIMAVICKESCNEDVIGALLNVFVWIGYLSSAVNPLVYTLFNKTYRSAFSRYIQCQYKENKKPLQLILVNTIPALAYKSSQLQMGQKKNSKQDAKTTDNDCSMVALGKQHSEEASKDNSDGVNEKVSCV
Muscarinic acetylcholine receptor M1 (Homo sapiens), sequence (P11229 whole entry, looked up): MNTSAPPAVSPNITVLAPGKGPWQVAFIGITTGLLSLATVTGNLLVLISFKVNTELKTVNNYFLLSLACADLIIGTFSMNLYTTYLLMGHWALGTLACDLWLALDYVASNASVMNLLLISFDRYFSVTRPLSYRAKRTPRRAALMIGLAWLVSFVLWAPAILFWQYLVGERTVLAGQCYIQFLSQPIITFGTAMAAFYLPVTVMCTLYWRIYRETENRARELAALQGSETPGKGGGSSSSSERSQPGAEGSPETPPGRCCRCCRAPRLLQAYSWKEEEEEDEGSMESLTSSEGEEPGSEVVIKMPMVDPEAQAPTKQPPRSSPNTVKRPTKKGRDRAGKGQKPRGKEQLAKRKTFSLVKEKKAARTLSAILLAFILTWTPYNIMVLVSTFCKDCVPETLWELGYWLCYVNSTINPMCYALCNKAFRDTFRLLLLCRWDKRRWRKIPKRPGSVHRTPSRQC
Gonadotropin-releasing hormone receptor (Homo sapiens), sequence (P30968 whole entry, looked up): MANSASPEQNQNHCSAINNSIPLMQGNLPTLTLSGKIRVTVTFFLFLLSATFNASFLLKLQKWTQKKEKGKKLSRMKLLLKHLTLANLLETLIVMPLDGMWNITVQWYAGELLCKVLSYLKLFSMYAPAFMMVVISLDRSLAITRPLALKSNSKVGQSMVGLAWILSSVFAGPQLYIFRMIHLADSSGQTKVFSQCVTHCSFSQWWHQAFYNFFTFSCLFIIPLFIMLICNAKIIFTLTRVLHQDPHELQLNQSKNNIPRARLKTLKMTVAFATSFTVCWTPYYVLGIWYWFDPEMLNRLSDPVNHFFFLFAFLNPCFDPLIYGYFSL
D(2) dopamine receptor (Homo sapiens), sequence (P14416 whole entry, looked up): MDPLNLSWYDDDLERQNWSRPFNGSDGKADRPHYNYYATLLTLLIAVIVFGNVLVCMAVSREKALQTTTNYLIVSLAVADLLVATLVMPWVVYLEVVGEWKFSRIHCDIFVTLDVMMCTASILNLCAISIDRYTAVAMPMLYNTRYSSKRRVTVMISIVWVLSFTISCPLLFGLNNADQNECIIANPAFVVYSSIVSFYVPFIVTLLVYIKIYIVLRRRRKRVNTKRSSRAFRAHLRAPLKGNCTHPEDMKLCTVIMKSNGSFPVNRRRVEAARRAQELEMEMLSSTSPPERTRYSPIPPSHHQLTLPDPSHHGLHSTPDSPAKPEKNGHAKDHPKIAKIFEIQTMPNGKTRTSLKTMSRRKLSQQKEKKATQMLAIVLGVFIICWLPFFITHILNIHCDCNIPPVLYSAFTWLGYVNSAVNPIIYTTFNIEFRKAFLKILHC
KiSS-1 receptor (Homo sapiens), sequence (Q969F8 whole entry, looked up): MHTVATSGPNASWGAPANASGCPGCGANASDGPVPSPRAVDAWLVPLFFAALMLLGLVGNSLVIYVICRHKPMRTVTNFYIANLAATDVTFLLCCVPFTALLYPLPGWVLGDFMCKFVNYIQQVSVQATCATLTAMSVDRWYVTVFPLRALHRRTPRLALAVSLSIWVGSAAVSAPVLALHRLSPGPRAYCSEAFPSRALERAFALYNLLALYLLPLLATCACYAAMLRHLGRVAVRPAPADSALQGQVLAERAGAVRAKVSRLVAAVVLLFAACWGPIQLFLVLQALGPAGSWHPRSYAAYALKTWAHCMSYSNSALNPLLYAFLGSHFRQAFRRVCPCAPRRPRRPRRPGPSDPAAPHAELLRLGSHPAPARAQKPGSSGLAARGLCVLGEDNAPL

With `NCc1ccccc1Sc1ccccc1CO`, the Potency result in assay [1], in assay [2], in assay [3], in assay [4], in assay [5] and in [6] was “inactive” in each case. For the same compound, the Potency entry in [7], in assay [8], in assay [9], in [10], in assay [11] and in assay [12] was “inactive” in each case. The Potency result in assay [13], in [14], in assay [15], in assay [16], in assay [17] and in [18] was “inactive” throughout. For the same compound, the Potency entry in assay [19] was “inactive”.
With `CCOc1ccc(N)c([N+](=O)[O-])c1`, the Potency entry in [1], in assay [2], in assay [3], in assay [4], in [5] and in assay [6] was “inactive” each time. Further, the Potency entry in [7], in assay [8], in [9], in assay [10], in assay [11] and in assay [12] was “inactive” each time. The Potency entry in assay [13], in assay [14], in assay [15], in assay [16], in assay [17] and in assay [18] was “inactive” in each case. The Potency entry in assay [19] is “inactive”.
In the case of `CC(=O)Nc1ncc([N+](=O)[O-])s1`, the Potency entry in assay [1], in [2], in assay [3], in [4], in assay [5] and in assay [6] was “inactive” each time. Further, the Potency result in assay [7], in assay [8], in assay [9], in assay [10], in assay [11] and in assay [12] was “inactive” throughout. Moreover, the Potency result in [13], in assay [14], in assay [15], in [16], in assay [17] and in assay [18] was “inactive” each time. Besides, the Potency entry in assay [19] was “inactive”.
On to `NS(=O)(=O)c1cc2c(cc1Cl)NC(C1CC3C=CC1C3)NS2(=O)=O` (centres undefined), for which the Potency entry in [1], in assay [2], in assay [3], in assay [4], in assay [5] and in [6] was “inactive” throughout. Also, the Potency entry in assay [7], in assay [9], in assay [10], in assay [11], in [12] and in assay [13] was “inactive” each time. Further, the Potency entry in assay [14], in [20], in assay [17] and in [18] was “inactive” each time. Moreover, the Potency in assay [8] is 3.97 µM (active).
In the case of `C=C(C)[C@@H]1CC[C@@H](C)C[C@@H]1O`, the Potency result in [1], in assay [2], in assay [3], in [4], in [5] and in [6] was “inactive” in each case. For the same compound, the Potency entry in assay [7], in assay [8], in assay [9], in assay [10], in [11] and in assay [12] was “inactive” throughout. For the same compound, the Potency entry in assay [13], in [14], in assay [20], in assay [17], in assay [18] and in [19] was “inactive” throughout.
Consider `CCCCOC(=O)CCCCCCCC(=O)OCCCC`, for which the Potency entry in assay [1], in [2], in assay [3], in assay [4], in assay [5] and in assay [6] was “inactive” in each case. Also, the Potency result in assay [7], in assay [8], in assay [9], in [10], in [11] and in [12] was “inactive” in each case. Moreover, the Potency entry in [13], in assay [20], in assay [15], in assay [16], in [17] and in assay [18] was “inactive” in each case. In addition, in [19], the Potency entry is “inactive”.
As for `NC(=O)c1cccc([N+](=O)[O-])c1`, the Potency result in [1], in assay [2], in [3], in assay [4], in [5] and in assay [6] was “inactive” throughout. The Potency entry in assay [7], in [8], in [9], in assay [10], in assay [11] and in [12] was “inactive” throughout. The Potency entry in [13], in [20], in assay [15], in assay [16], in assay [17] and in assay [18] was “inactive” in each case. The Potency entry in [19] was “inactive”.
For `NS(=O)(=O)c1ccccc1OC(F)(F)F`, the Potency entry in assay [1], in assay [2], in [3], in assay [4], in assay [5] and in [6] was “inactive” each time. The Potency result in [7], in assay [8], in [9], in assay [10], in assay [11] and in [12] was “inactive” in each case. In addition, the Potency entry in assay [13], in [20], in [15], in assay [16], in assay [17] and in assay [18] was “inactive” each time. Moreover, in [19], the Potency entry is “inactive”.
